Only some compounds are listed: those with a hit (about 10% of all), similar ones and a draw of the others.
MCF10A rerep: DNA re-replication induction in MCF 10a cells; MCF 10A DNA re-replication, Hoechst nuclear intensity, 48 h; Potency, µM (highest dose often 46.1 µM), actives largely listed as activators; 2.9% of 350,000 active; AID 624296; further: nearly all actives have a fitted effect of over 50% in size
RORg inh: blocks mouse ROR gamma transcriptional activity; 5.4% of 310,000 active; Potency, µM (doses to about 53.6 µM), actives largely listed as inhibitors; Drosophila S2 Gal4-RORgamma UAS-luciferase reporter, 20 h; further: nearly all actives have a fitted effect of over 60% in size
Target sequence (P51450 whole entry, looked up, the tested form may be a part): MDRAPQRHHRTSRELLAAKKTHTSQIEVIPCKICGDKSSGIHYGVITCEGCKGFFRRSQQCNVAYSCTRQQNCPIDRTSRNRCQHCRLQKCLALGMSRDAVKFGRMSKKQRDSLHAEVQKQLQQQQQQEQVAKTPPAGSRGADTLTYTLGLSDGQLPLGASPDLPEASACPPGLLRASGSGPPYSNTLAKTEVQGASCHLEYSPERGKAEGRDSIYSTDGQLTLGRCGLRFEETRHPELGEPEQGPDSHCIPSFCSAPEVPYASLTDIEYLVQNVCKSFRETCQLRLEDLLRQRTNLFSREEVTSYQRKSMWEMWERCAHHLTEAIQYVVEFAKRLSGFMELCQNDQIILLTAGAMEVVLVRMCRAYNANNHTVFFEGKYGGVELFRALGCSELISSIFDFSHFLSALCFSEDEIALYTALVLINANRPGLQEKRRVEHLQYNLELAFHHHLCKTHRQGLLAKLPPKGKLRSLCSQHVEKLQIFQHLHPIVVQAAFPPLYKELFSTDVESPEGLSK
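Luminescence from a UAS-regulated Photinus luciferase reporter in stably transfected Drosophila Schneider cells is measured; decreased signal marks ROR gamma inhibition. Fusion expression is induced by 700 uM copper sulfate for 20 hr.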
SW480 rerep: induces DNA re-replication in SW480 colon adenocarcinoma cells; SW480 DNA re-replication, Hoechst DNA content imaging, 48 h; Potency, µM (titrated, usually from 46.1 µM), hits mostly activators; 1.8% of 340,000 active; further: nearly all actives have a fitted effect of over 55% in size
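First, 250 cells per well were seeded. Next, compound or vehicle (23 nL) was pinned in, plates sat 48 hr at 37 C. Finally Hoechst was added for 40 min before fluorescence scanning.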
VP16 counter: Gal4-VP16 reporter inhibition counter-screen | Drosophila S2 Gal4-VP16 UAS-luciferase, luminescence, 20 h | Potency, µM (series often up to 53.6 µM), most hits filed as inhibitors | 3.5% of 310,000 active;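 further: Gal4-VP16 expression switched on by copper sulfate through the metallothionein promoter; nearly all actives have a fitted effect of over 50% in size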
ELG1 DNA repair: ELG1-dependent DNA repair inhibition. HEK293T ELG1-luciferase reporter, luminescence, 16 h; DNA damage induced by 5-fluorouridine. Potency, µM (highest dose often 46.1 µM), most hits filed as inhibitors. 2.3% of 330,000 active. AID 504467; further: nearly all actives have a fitted effect of over 55% in size
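DMSO vehicle served as the neutral condition. Each well held 2,000 cells given 5-fluorouridine plus compound; after 16 hr at 37 °C/5% CO2, ONE-Glo was added and luciferase measured 30 min later.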
Numbers stand for hits; i = inactive; ? = inconclusive; nt = no result shown; [ ] = remark or other dose. The call rests on the fitted dose curve; in most records, active means well fitted curve in the direction sought with a large enough effect; inconclusive means small, poorly fitted or top-dose-only effect, or another doubt; inactive means no such curve, though single readings can be large; an effect the other way counts as inactive or inconclusive.

SMILES	MCF10A rerep	RORg inh	SW480 rerep	VP16 counter	ELG1 DNA repair
CC1CCCCC1n1c(-c2cccnc2)n[nH]c1=S (configuration not stated)	i	10µM	i	?	i
CC(c1nc2ccccc2c(=O)[nH]1)N(C)CCOc1ccc(Cl)cc1 (configuration not stated)	i	7.1µM	i	?	?
CC[C@]12C=CCN3CC[C@@]4(c5ccc(OC)cc5N(C)[C@H]4[C@@](O)(C(=O)OC)[C@@H]1OC(C)=O)C32 (some centres not stated)	nt	i	nt	i	nt
CCC1CN2CCC1CC2C(Oc1cc2ccccc2c2ccccc12)c1ccnc2ccc(O)cc12 (configuration not stated)	nt	i[10 µM]	nt	i[10 µM]	nt
Cn1nc(OC(=O)Nc2ccc(Cl)cc2)cc1C(F)(F)F	nt	?	nt	i	?
COCCCNC(=O)c1c(NC(=O)c2ccco2)n(Cc2ccccc2)c2nc3ccccc3nc12	?	i	?	i	i
CO[C@H]1[C@@H](O)CC(OC2[C@@H](O)CC(OC3[C@@H](O)C[C@H](OC4CC[C@@]5(C)C(CCC6C5CC(O)[C@]5(C)[C@H](C7=CC(=O)OC7)CCC65O)C4)O[C@@H]3C)O[C@@H]2C)O[C@@H]1C (some centres not stated)	i	2.5µM	i	i	nt
CC[C@@H]1CN2CCc3cc(OC)c(OC)cc3[C@H]2C[C@@H]1C[C@H]1NCCc2cc(OC)c(OC)cc21	nt	0.56µM	nt	?	nt
Nc1c(C(=O)OCC2CCCO2)c2nc3ccccc3nc2n1Cc1cccs1 (configuration not stated)	?	?	i	i	?
CCC(=Nc1ccc(Cc2ccncc2)cc1)c1c(O)n(C)c(=O)n(C)c1=O	i	i	i	i	7.3µM
CCCCC(CC)COC(=O)c1ccc(C(=O)OCC(CC)CCCC)c(C(=O)OCC(CC)CCCC)c1 (configuration not stated)	nt	i	nt	i	nt
C=Cn1ccnc1P(=S)(c1nccn1C=C)C1CCCCC1	i	10µM	i	?	i
Cc1cccc(-c2nc3ccc(C(=O)N4CCC5(CC4)OCCO5)cc3nc2-c2cccc(C)c2)c1	?	i	?	i	?
COc1ccc(NCC(=O)N2CCCC2)cc1Cl	i	i	i	i	?
C[C@]12C/C(=C/O)C(=O)C[C@@H]1CC[C@@H]1[C@@H]2CC[C@@]2(C)[C@H]1CC[C@]2(C)O	?	i	?	i	nt
CCn1ccnc1CN1CCCC(C(=O)c2cccc(C(F)(F)F)c2)C1 (configuration not stated)	i	2µM	i	10µM	i
O=C(c1cc2ccccn2n1)N1CCN(Cc2ccccc2)CC1	i	?	i	i	i
O=C(c1ccc2c(c1)ncn2C1CCCCC1)N1CCC2(CC1)OCCO2	13µM	i	12µM	i	i
COc1ccc(NC(=O)c2cn(CCC#N)nc2-c2ccc(OC)c(OC)c2)cc1	6.5µM	i	i	i	i
Cc1ccc(-c2cn3c(=S)[nH]nc3s2)cc1	i	2.8µM	i	?	i
COc1cc2c(cc1/C=C/[N+](=O)[O-])OCO2	?	7.9µM	?	?	?
CNc1ccc2oc(C[C@H]3O[C@@]4(CC[C@H]3C)O[C@H]([C@H](C)C(=O)c3ccc[nH]3)[C@H](C)C[C@H]4C)nc2c1C(=O)O	4.6µM	i	?	1.3µM	5.8µM
CCC12CCCN3CCC4(c5ccc(OC)c(O)c5N(C(C)=O)C4CC1)C32 (configuration not stated)	nt	i	nt	?	nt
CCNc1cc(N2CCN(C)CC2)ccc1[N+](=O)[O-]	i	i	i[1.84 µM]	i[10 µM]	i
COc1ccc(/C=N\NC(=O)c2cccc(F)c2)cc1COc1ccccc1	?	nt	1.5µM	nt	nt
C=C1C(=O)OC2CC(C)C3C=CC(=O)C3(C)C(O)C12 (configuration not stated)	i	nt	?	nt	nt
COC1C(O)C(C)OC(OC2C(Oc3cccc4c(O)c5c(=O)oc6ccc(C)c7c(=O)oc(c34)c5c67)OC(C)C(O)C2O)C1O (configuration not stated)	8.2µM	nt	21µM	nt	nt
CCCC(=O)NC1=C(N2CC2)C(=O)C(NC(=O)CCC)=C(N2CC2)C1=O	?	nt	2.3µM	nt	nt
C/C(=N\N1CCCCC1c1cccnc1)c1c(O)n(C2CCCCC2)c(=S)[nH]c1=O (configuration not stated)	?	3.2µM	?	4µM	i

Bioassay records (PubChem BioAssay)
